Measured values as given in the supplement of paper PMC6555819.

Key:
Assay in all cases: PBM binding z-score (relative to random genomic background probes); higher = stronger binding; sequences stand for … in GC…GCGATTGACAGCGTAGAATGAAGG
[1] = system: FXR:RXRa (NR concentration 270 nM, RXRa partner concentration 90 nM)
Method in brief: (§1)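 Regression normalization was applied to scanned fluorescence from custom Agilent 4×180K protein-binding microarrays. Before scanning, arrays were incubated 1 h with ligand-free nuclear receptor dimers, and binding was detected with antibodies against each partner (one per run). Binding z-scores use the random background probes as reference.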

[2] = system: LXRa:RXRa (NR concentration 270 nM, RXRa partner concentration 90 nM)
Method in brief: as §1

[3] = system: LXRa homodimer (NR concentration 270 nM)
Method in brief: as §1

[4] = system: LXRb:RXRa (NR concentration 270 nM, RXRa partner concentration 90 nM)
Method in brief: as §1

[5] = system: LXRb homodimer (NR concentration 270 nM)
Method in brief: as §1

[6] = system: PPARa:RXRa (NR concentration 270 nM, RXRa partner concentration 90 nM)
Method in brief: as §1

[7] = system: PPARg:RXRa (NR concentration 180 nM, RXRa partner concentration 90 nM)
Method in brief: as §1

[8] = system: PPARg:RXRa 270nM:90nM, anti-RXR (NR concentration 270 nM, RXRa partner concentration 90 nM)
Method in brief: as §1

[9] = system: PPARg:RXRa 30nM:10nM, anti-RXR (NR concentration 30 nM, RXRa partner concentration 10 nM)
Method in brief: as §1

[10] = system: PPARg:RXRa 90nM:30nM, anti-RXR (NR concentration 90 nM, RXRa partner concentration 30 nM)
Method in brief: as §1

[11] = system: PPARg:RXRa DBDmut IVT, anti-RXR (DBD mutation: RXRa K156A/R161A, NR concentration 270 nM, RXRa partner concentration 90 nM)
Method in brief: as §1

[12] = system: PPARg:RXRa IVT, anti-PPARg (NR concentration 270 nM, RXRa partner concentration 90 nM)
Method in brief: as §1

[13] = system: PPARg DBDmut:RXRa IVT, anti-PPARg (DBD mutation: PPARg1 K132A/R137A, NR concentration 270 nM, RXRa partner concentration 90 nM)
Method in brief: as §1

[14] = system: PPARg DBDmut IVT, anti-PPARg (DBD mutation: PPARg1 K132A/R137A, NR concentration 270 nM)
Method in brief: as §1

[15] = system: PPARg homodimer (NR concentration 180 nM)
Method in brief: as §1

[16] = system: PXR:RXRa (NR concentration 270 nM, RXRa partner concentration 90 nM)
Method in brief: as §1

[17] = system: PXR homodimer (NR concentration 270 nM)
Method in brief: as §1

[18] = system: RARa:RXR (NR concentration 270 nM, RXRa partner concentration 90 nM)
Method in brief: as §1

[19] = system: RARa homodimer (NR concentration 270 nM)
Method in brief: as §1

[20] = system: RARb:RXRa (NR concentration 270 nM, RXRa partner concentration 90 nM)
Method in brief: as §1

Sequence | PBM binding z-score [1] | PBM binding z-score [2] | PBM binding z-score [3] | PBM binding z-score [4] | PBM binding z-score [5] | PBM binding z-score [6] | PBM binding z-score [7] | PBM binding z-score [8] | PBM binding z-score [9] | PBM binding z-score [10] | PBM binding z-score [11] | PBM binding z-score [12] | PBM binding z-score [13] | PBM binding z-score [14] | PBM binding z-score [15] | PBM binding z-score [16] | PBM binding z-score [17] | PBM binding z-score [18] | PBM binding z-score [19] | PBM binding z-score [20]
CGAACTAGGTCAAGGTCAAAGTCGGTTTGTGCCA | 6.55 | 5.52 | 3.7 | 4.39 | 1.14 | 5.86 | 9.77 | 7.93 | 6.78 | 8.09 | 8.45 | 8.59 | 3.32 | 1.2 | 4.39 | 5.28 | 2.59 | 5.41 | 1.57 | 4.93
TAGCCTAGGTCATGAGGGCCAGTATAGTGTCGGC | 3.91 | 3.07 | 0.189 | 1.73 | -0.262 | 3.69 | 2.94 | 2.69 | 0.483 | 1.94 | 2.17 | 3.05 | 0.44 | -0.29 | 0.909 | 1.6 | -0.521 | 2.56 | -0.556 | 3.8
TCTTGTAGATCAGCAGGTTAAAAAAGCTGGCCAA | 0.198 | 0.216 | -0.0606 | 0.293 | -0.538 | 0.844 | -0.455 | 1.44 | 2.6 | 1.94 | 1.58 | 0.467 | -0.542 | 0.0495 | 0.159 | 0.148 | -0.197 | 0.613 | -0.11 | 0.0554
TCTAATAGTTGATTAGGGCAACCGAAACAGCGGA | -0.0644 | 0.461 | -0.078 | 0.136 | -0.225 | 1.23 | 0.375 | 1.85 | 3.3 | 2.53 | 1.74 | 1.56 | 0.711 | 0.3 | 0.347 | 0.323 | -0.117 | 0.766 | -0.402 | 0.915
TCTTGTAGATCAACAGGAGGTTAAGCAAGATCGA | 0.257 | 0.838 | -0.069 | 0.853 | -0.368 | 1.48 | 0.076 | 1.47 | 2.39 | 1.74 | 1.61 | 0.884 | 0.4 | 0.795 | -0.0893 | 0.934 | 0.136 | 1.22 | -0.27 | 0.659
AGAATGAGGTTGCCAAAGATCAGGGAAACGCTTG | 0.0162 | 0.364 | -0.555 | 0.0727 | -0.656 | 0.857 | 0.786 | 0.932 | 0.289 | 0.435 | -0.0771 | -0.145 | -0.469 | -0.747 | -0.291 | 0.0324 | -0.465 | 0.398 | -0.509 | 0.286
TGAATGAGCTTATAAGATCAGGGAACGTTGCAAA | -0.538 | -0.891 | -0.553 | -0.584 | -0.76 | -0.485 | -0.117 | -0.382 | 0.0852 | -0.46 | -1.43 | -0.528 | 0.471 | 0.179 | -0.626 | -0.456 | -0.325 | -0.125 | -0.206 | -1.12
CAAACTAGGTCATGAAAGGTCAAAGTCGAATGAC | 7.56 | 8.15 | 8.41 | 7.23 | 2.86 | 6.78 | 9.71 | 8.12 | 6.46 | 8.38 | 8.27 | 8.84 | 5.43 | 7.62 | 9.18 | 7.23 | 2.71 | 7.33 | 4.32 | 5.36
GGAACGAGGGCATTCGACTTGATAGCATGGCGAT | 0.596 | 0.173 | -0.634 | -0.0929 | -0.467 | 1.41 | 1.14 | 0.717 | -0.0237 | 0.28 | 2.67 | 2.21 | 0.442 | 0.0396 | -0.0413 | 0.499 | 0.283 | -0.119 | -0.012 | 1.6
